Reference: the supplement of paper PMC10849652
Of roughly 7,900 targets only a part is listed; those with a hit were picked by preference. About 0.6% of all pairs of compound and target were hits.

Compound: CNC(=O)c1ccc(Nc2ncc(C(F)(F)F)c(NCc3nccnc3N(C)S(C)(=O)=O)n2)cc1 [defactinib]
Assay: log2 fold change, soluble protein after heating vs DMSO (PISA); higher = thermal stabilisation; K562 cells, 10 uM, 30 min; active = over 0.2 and 3.5 SD of the protein, either way, in both replicates (recomputed)
Procedure, shortened: (§1)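 Values are thermal stability changes relative to control samples and are taken from duplicates. They are stated as log2 fold changes. Before quantification by TMTpro 16plex LC-MS/MS with equalised channel sums, K562 cells at 2×10^6 cells/mL were treated with 10 μM compound for 30 min, heated in aliquots for 3 min across 48°C-58°C, pooled, extracted in PBS with 0.5% NP-40 at 4°C, and centrifuged at 21,000xg for 90 min to give the soluble supernatant.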

UniProt Q08431, sequence (Q08431 whole entry, looked up): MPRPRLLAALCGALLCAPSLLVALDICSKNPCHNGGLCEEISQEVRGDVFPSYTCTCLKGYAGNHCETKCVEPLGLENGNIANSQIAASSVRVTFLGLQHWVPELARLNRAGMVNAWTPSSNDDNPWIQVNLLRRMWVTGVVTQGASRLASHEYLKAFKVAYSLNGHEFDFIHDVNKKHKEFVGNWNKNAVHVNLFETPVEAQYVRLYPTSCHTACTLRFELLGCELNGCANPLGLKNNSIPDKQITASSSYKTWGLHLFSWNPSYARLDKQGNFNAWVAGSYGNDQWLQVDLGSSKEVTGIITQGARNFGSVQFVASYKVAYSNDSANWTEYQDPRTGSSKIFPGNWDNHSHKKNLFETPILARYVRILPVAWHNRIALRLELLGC
UniProt Q4G0J3, sequence (Q4G0J3 whole entry, looked up): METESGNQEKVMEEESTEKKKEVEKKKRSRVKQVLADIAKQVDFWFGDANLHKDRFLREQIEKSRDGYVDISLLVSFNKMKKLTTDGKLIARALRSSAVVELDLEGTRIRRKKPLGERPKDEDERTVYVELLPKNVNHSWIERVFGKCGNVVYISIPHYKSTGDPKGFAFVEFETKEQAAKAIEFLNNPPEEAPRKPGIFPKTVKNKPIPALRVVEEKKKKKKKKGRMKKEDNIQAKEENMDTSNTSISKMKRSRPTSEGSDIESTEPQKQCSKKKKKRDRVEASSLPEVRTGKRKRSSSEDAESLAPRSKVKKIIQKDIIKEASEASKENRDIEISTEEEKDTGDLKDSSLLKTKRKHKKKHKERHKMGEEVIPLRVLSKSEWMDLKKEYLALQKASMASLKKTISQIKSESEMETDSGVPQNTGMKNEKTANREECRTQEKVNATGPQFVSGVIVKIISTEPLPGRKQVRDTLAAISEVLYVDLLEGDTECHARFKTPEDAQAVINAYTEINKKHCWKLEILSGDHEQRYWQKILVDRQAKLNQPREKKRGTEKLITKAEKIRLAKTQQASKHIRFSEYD
UniProt O94889, sequence (O94889 whole entry, looked up): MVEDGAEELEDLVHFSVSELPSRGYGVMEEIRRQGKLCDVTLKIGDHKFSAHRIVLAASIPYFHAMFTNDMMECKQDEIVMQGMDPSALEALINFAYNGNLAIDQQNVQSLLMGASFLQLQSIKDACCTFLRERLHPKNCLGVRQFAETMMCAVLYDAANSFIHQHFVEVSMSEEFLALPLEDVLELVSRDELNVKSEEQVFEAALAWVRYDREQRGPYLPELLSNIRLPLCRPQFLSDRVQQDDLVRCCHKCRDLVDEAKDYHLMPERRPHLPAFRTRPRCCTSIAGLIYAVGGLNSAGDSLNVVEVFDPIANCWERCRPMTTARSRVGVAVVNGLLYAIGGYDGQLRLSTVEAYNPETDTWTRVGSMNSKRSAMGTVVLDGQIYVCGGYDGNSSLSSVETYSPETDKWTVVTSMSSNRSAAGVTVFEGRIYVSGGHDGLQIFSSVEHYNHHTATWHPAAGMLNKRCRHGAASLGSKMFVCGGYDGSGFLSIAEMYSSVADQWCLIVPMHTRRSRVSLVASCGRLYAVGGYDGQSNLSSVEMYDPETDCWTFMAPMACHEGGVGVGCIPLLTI
UniProt Q6N075, sequence (Q6N075 whole entry, looked up): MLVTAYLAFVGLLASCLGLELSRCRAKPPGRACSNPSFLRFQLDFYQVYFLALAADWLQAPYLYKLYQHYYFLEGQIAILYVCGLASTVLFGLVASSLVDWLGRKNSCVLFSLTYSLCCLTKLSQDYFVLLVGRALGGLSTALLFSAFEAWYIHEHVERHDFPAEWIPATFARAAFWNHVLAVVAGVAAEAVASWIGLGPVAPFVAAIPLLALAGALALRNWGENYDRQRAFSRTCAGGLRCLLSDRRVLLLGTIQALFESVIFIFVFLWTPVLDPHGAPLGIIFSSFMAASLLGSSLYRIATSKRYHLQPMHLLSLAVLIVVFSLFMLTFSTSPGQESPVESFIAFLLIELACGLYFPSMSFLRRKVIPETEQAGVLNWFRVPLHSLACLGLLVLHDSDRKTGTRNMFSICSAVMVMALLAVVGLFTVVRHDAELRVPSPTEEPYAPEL
UniProt Q9HCC0, sequence (Q9HCC0 whole entry, looked up): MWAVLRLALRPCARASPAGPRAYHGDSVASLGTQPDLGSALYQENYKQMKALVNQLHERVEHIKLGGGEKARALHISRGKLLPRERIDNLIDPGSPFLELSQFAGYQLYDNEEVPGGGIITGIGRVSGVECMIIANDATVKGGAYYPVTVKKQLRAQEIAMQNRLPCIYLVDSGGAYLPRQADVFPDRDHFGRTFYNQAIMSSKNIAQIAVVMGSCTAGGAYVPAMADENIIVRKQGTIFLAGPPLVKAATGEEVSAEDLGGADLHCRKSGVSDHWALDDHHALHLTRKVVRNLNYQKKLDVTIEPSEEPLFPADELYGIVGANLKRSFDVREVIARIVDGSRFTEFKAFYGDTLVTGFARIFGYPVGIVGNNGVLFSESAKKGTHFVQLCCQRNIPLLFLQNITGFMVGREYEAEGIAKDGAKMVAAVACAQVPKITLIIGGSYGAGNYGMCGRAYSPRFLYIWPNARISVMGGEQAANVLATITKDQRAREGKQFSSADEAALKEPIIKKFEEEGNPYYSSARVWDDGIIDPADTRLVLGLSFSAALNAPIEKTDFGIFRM
UniProt Q03252, sequence (Q03252 whole entry, looked up): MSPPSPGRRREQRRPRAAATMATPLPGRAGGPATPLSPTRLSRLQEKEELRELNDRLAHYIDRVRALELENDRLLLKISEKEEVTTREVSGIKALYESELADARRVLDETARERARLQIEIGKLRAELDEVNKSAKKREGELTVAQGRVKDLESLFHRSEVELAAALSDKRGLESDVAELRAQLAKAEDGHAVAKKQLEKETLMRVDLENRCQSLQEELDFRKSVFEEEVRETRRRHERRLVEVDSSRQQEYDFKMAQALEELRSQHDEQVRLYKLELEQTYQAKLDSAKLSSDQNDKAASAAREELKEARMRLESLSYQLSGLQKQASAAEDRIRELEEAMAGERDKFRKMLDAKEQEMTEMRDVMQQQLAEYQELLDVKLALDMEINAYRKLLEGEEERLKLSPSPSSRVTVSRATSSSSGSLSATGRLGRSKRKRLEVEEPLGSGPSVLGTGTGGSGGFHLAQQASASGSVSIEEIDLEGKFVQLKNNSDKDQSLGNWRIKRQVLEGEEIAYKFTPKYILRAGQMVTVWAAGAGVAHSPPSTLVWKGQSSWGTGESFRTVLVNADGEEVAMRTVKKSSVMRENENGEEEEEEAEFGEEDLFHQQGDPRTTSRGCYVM
UniProt Q6P9B6, sequence (Q6P9B6 whole entry, looked up): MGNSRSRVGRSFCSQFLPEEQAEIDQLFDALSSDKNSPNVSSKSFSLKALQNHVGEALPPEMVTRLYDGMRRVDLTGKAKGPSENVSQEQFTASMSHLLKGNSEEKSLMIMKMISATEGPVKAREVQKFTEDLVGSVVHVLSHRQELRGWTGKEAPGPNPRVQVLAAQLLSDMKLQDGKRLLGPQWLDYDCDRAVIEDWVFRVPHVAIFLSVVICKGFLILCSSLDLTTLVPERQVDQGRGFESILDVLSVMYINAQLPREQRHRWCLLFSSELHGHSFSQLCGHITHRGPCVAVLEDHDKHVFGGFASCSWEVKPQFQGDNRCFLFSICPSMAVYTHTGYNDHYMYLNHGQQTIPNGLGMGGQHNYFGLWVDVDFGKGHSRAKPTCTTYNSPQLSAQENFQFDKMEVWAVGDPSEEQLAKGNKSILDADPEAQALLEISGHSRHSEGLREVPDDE
UniProt P45984, sequence (P45984 whole entry, looked up): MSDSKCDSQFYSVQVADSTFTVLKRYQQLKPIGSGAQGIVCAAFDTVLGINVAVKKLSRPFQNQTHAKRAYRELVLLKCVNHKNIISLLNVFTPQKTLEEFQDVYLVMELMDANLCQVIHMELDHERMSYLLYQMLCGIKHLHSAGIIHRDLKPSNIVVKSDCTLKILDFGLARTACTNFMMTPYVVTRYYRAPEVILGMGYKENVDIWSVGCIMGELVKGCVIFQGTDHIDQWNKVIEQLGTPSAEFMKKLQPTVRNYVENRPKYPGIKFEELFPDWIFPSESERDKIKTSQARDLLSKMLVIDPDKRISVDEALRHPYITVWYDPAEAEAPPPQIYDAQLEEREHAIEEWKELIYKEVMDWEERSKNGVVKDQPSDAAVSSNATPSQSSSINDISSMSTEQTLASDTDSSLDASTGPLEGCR
UniProt Q8NC54, sequence (Q8NC54 whole entry, looked up): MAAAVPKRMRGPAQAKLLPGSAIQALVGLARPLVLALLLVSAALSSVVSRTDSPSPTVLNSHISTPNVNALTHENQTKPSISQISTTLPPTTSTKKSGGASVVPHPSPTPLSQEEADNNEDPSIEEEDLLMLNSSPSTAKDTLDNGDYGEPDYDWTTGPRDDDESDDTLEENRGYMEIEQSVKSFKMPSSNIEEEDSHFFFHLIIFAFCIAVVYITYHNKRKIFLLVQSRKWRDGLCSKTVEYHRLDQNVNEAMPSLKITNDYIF
UniProt Q96A72, sequence (Q96A72 whole entry, looked up): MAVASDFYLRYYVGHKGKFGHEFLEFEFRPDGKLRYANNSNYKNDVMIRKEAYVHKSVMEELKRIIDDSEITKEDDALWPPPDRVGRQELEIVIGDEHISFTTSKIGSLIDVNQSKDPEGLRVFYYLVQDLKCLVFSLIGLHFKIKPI
UniProt Q9H6V9, sequence (Q9H6V9 whole entry, looked up): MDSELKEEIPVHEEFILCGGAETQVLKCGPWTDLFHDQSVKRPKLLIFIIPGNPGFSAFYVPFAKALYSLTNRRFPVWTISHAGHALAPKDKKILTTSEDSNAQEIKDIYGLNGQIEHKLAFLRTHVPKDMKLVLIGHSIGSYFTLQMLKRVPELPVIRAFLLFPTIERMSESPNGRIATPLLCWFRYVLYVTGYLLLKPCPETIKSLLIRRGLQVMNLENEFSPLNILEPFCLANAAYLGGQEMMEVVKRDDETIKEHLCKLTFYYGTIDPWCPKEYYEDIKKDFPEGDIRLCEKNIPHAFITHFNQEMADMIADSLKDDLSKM

Target | log2 fold change
LARP7 isoform 3 (UniProt Q4G0J3) | -0.328 (active)
LDAH isoform 2 (UniProt Q9H6V9) | -0.09 (inactive)
MFN2 (UniProt O95140) | -0.066 (inactive)
MAGOHB (UniProt Q96A72) | -0.003 (inactive)
LMNB2 (UniProt Q03252) | -0.201 (inactive)
LTV1 (UniProt Q96GA3) | 0.145 (inactive)
KLHL18 (UniProt O94889) | -0.04 (inactive)
MFSD5 isoform 2 (UniProt Q6N075) | 0.039 (inactive)
MEAK7 (UniProt Q6P9B6) | -0.041 (inactive)
MCCC2 (UniProt Q9HCC0) | 0.008 (inactive)
ITIH4 (UniProt Q14624) | 0.101 (inactive)
KNTC1 (UniProt P50748) | -0.044 (inactive)
MFGE8 (UniProt Q08431) | 0.099 (inactive)
KCT2 (UniProt Q8NC54) | -0.088 (inactive)
MAPK9 (UniProt P45984) | 0.003 (inactive)
LSS (UniProt P48449) | -0.015 (inactive)

Compound: CNCc1ccc(-c2[nH]c3cc(F)cc4c3c2CCNC4=O)cc1 [rucaparib]
Assay: as above
Procedure, shortened: as §1

Target | log2 fold change
KDM3B (UniProt Q7LBC6) | -0.058 (inactive)
MAP2K7 isoform 4 (UniProt O14733) | 0.036 (inactive)
MIEF1 (UniProt L0R8F8) | 0.024 (inactive)
MARCKSL1 (UniProt P49006) | -0.035 (inactive)
MEPCE (UniProt Q7L2J0) | -0.056 (inactive)
MCUR1 (UniProt Q96AQ8) | -0.038 (inactive)
MED1 (UniProt Q15648) | 0.067 (inactive)
LNPEP (UniProt Q9UIQ6) | -0.014 (inactive)
IPO7 (UniProt O95373) | -0.083 (inactive)
LMNB1 (UniProt P20700) | -0.035 (inactive)
MAGEC2 (UniProt Q9UBF1) | -0.021 (inactive)
KDELR2 (UniProt P33947) | -0.072 (inactive)
INTS7 (UniProt Q9NVH2) | 0.019 (inactive)
LMBRD2 (UniProt Q68DH5) | 0.003 (inactive)
INPP5B (UniProt P32019) | 0.066 (inactive)
IRF2BPL (UniProt Q9H1B7) | 0.015 (inactive)
KIF3A (UniProt Q9Y496) | 0.292 (inactive)
LNPK (UniProt Q9C0E8) | -0.015 (inactive)
LEO1 (UniProt Q8WVC0) | -0.151 (inactive)
MCU (UniProt Q8NE86) | -0.032 (inactive)

Target | log2 fold change
MAP1LC3B2 (UniProt A6NCE7) | 0.004 (inactive)
MAST4 (UniProt O15021) | -0.101 (inactive)
ILK (UniProt Q13418) | 0.026 (inactive)
LARP7 isoform 3 (UniProt Q4G0J3) | -0.164 (inactive)
LDAH isoform 2 (UniProt Q9H6V9) | -0.004 (inactive)
MFN2 (UniProt O95140) | 0.041 (inactive)
MAGOHB (UniProt Q96A72) | -0.021 (inactive)
LMNB2 (UniProt Q03252) | -0.085 (inactive)
LTV1 (UniProt Q96GA3) | 0.074 (inactive)
KLHL18 (UniProt O94889) | -0.042 (inactive)
MFSD5 isoform 2 (UniProt Q6N075) | 0.058 (inactive)
MEAK7 (UniProt Q6P9B6) | 0.008 (inactive)
MCCC2 (UniProt Q9HCC0) | 0.012 (inactive)
ITIH4 (UniProt Q14624) | -0.142 (inactive)
KNTC1 (UniProt P50748) | 0.021 (inactive)
MFGE8 (UniProt Q08431) | -0.043 (inactive)
KCT2 (UniProt Q8NC54) | -0.008 (inactive)
MAPK9 (UniProt P45984) | -0.02 (inactive)
LSS (UniProt P48449) | 0.595 (active)
